High-throughput results from PubChem.
Sfp PPTase inh = inhibitors of Bacillus subtilis Sfp phosphopantetheinyl transferase | Biochemical Sfp PPTase activity, qHTS | Potency, µM, inactives show largest response in the series, negative = inhibition, hits mostly inhibitors | Q9F4F7 | hit rate 3.5% among 310,000;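 also: the enzyme is Sfp with the accession as filed and its product quenches rhodamine fluorescence; 0% = enzyme reaction without inhibitor and -100% = no enzyme wells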
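After 15 min at room temperature with compound, 15 nM Sfp received 5 uM rhodamine-CoA plus 12.5 uM BHQ-2-ybbR (50 mM Hepes pH 7.6, 10 mM MgCl2). Rate came from the fluorescence difference over 30 min, ex 525/em 598 nm.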
JMJD2A Tudor inh = JMJD2A Tudor domain (human) inhibition | O75164 | AlphaScreen JMJD2A-Tudor / H3K4me3 peptide binding | Potency, µM (highest dose often 114 µM), inactives show top-dose activity change, negative = inhibition, usual class: inhibitors | hit rate 4.4% among 390,000; also: % is scaled to controls: 0 for no effect and ±100 for the full control effect; nearly all actives have a fitted effect of over 50% in size
G9a block = inhibitors of human histone lysine methyltransferase G9a | Q96KQ7 | AID 504332 | hit rate 8.8% among 350,000 | Potency, µM (top dose mostly 102 µM), without a hit: at the top dose activity, negative = inhibition, actives largely listed as inhibitors | G9a H3K9 monomethylation, AlphaScreen, 2 h; also: % is scaled to controls: 0 for no effect and ±100 for the full control effect; nearly all actives have a fitted effect of over 75% in size
Target sequence (Q96KQ7 913-1193 limits assumed): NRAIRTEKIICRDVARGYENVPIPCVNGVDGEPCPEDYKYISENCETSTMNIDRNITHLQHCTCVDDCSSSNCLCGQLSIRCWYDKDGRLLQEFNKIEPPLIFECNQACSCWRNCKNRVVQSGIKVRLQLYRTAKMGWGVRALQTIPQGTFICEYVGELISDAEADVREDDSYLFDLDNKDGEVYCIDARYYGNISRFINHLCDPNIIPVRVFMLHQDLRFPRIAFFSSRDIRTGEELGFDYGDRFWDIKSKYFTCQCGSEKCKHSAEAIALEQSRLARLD
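Step 1: enzyme (final 20 nM) with compound, 15 min RT. Step 2: substrate peptide 500 nM and SAM 20 uM, 2 h RT. Step 3: anti-H3K9me1 antibody and AlphaScreen beads, 10 min, then plate read.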
HP1b chromo inh = HP1-beta chromodomain-methylated histone interaction inhibition | AlphaScreen HP1-beta / biotin-H3K9me3 peptide binding | Potency, µM (doses to about 114 µM), for the others: top-dose activity change, negative = inhibition, hits mostly inhibitors | P83916 | hit rate 0.56% among 390,000; also: nearly all actives have a fitted effect of over 70% in size
Target sequence (P83916 whole entry, looked up): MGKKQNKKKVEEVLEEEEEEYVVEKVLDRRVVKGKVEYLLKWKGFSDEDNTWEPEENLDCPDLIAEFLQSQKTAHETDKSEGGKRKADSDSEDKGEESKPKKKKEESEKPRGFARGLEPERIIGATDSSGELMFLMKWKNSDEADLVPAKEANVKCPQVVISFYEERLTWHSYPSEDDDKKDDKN
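Compound inhibition of the preformed complex between 50 nM HP1-beta and 50 nM biotinylated H3K9me3 peptide was read by AlphaScreen. Buffer was PBS pH 7.4 with 0.01% Tween-20. Incubations ran 30 min at room temperature, with 10 ug/mL donor/acceptor beads.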
BAZ2B block = blocks human BAZ2B. hit rate 4.4% among 360,000. AlphaScreen BAZ2B-H3K14Ac peptide displacement. Potency, µM (doses to about 114 µM), inactives show top-dose activity change, negative = inhibition, most hits filed as inhibitors; also: % is scaled to controls: 0 for no effect and ±100 for the full control effect; nearly all actives have a fitted effect of over 60% in size
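AlphaScreen displacement of biotin-H3(5-23)K14Ac peptide (50 nM final) from BAZ2B (50 nM final) in PBS pH 7.4, 0.01% Tween-20; complex preformed 30 min RT, then compounds (top 110 uM) 30 min RT, beads 20 min dark.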
L3MBTL1 block = L3MBTL1 (human) inhibition; Q9Y468; AlphaScreen L3MBTL1–H3K9me1 peptide binding; Potency, µM (highest dose often 57.1 µM), inactives show at the highest dose activity, negative = inhibition, actives largely listed as inhibitors; hit rate 0.66% among 230,000; AID 485360; also: % is scaled to controls: 0 for no effect and ±100 for the full control effect; nearly all actives have a fitted effect of over 60% in size
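L3MBTL1 (50 nM) pre-complexed 30 min with biotinylated H3(1-15)K9me1 peptide (75 nM), then compounds added for 30 min at room temperature; AlphaScreen streptavidin donor/nickel chelate acceptor beads (10 ug/mL final) read after 30 min dark incubation.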
* hit, by the source's call; ? = inconclusive; · = not tested or not shown; [ ] = dose if it differs, or a comment. The list is not random: actives were taken first. Their share in the collection is about 12%. Calls follow the shape of the dose curve; as a rule, active = well fitted curve in the direction sought with a large enough effect; inconclusive = small, poorly fitted or top-dose-only effect, or another doubt; inactive = no such curve, though single readings can be large; an effect the other way counts as inactive or inconclusive. Potency is read from the fitted curve at half-maximal effect.

SMILES	Sfp PPTase inh	JMJD2A Tudor inh	G9a block	HP1b chromo inh	BAZ2B block	L3MBTL1 block
CCOC(=O)C1(CCc2ccccc2)CCN(Cc2cc(OC)c(OC)cc2OC)CC1	20%	?	?	-2%	?	-18%
Cc1ccc(C(=O)CSc2nnc(-c3ccco3)n2CC2CCCO2)cc1 (configuration not stated)	?	-31%	11µM*	9%	2%	4%
CCN(CC)CCNC(=O)c1cc(-c2ccco2)nc2ccccc12	-10%	63µM*	32µM*	-2%	-29%	·
O=C(O)CN1C(=O)C2C3CC(C2C1=O)C1C(c2ccc(Cl)cc2)c2sc(=O)[nH]c2SC31 (configuration not stated)	-22%	-17%	50µM*	-1%	-26%	·
COc1cccc(N2C(=O)C3NN=C(C(=O)CN4C(=O)c5ccccc5C4=O)C3C2=O)c1 (configuration not stated)	2%	-8%	·	13%	-8%	11%
O=C(Nc1ccnn1C1CCN(Cc2c[nH]c3ccccc23)CC1)c1ccccc1	23%	-20%	-9%	45%	-23%	·
CC1(C(=O)c2ccccc2)C2c3c(ccc4ccccc34)OC(=O)C21C(=O)N1CCOCC1 (configuration not stated)	5%	-27%	79µM*	-11%	?	-16%
COc1cc(OC)cc(C(=O)NCC(=O)OCC(=O)Nc2ncc(Cl)cc2Cl)c1	7%	-27%	71µM*	-5%	-18%	-18%
CN1CCc2c(sc3c2C(=O)NC(c2ccco2)N3)C1 (configuration not stated)	-9%	-16%	?	20%	·	-9%
CCn1c(-c2cccc(S(=O)(=O)N3CCCC3)c2)n[nH]c1=S	-27%	6.3µM*	8.9µM*	18%	-24%	·
CCOC(=O)[C@@H]1[C@H]2COc3ccccc3[C@@H]2N2C(=O)N(c3cccc(Cl)c3)C(=O)[C@]12C	6%	-20%	?	-1%	-26%	-3%
CC(CN1CCN(C)CC1)OC(=O)c1ccccc1Cl (configuration not stated)	-8%	79µM*	50µM*	26%	?	3%
CCn1c(CSc2nc3ccccc3[nH]2)n[nH]c1=S	-3%	6.3µM*	?	11%	-3%	7%
C=CCOC(=O)C1=C(C)NC(SCC(=O)Nc2ccc(C)c(Cl)c2)=C(C#N)C1c1ccco1 (configuration not stated)	35µM*	-18%	-14%	33%	8%	2%
Cc1cc(=O)oc2c(O)c(O)ccc12	45µM*	10µM*	·	18%	·	·
COc1ccc(Nc2nc(-c3ccccc3)c3cc(Br)ccc3n2)cc1	·	?	13µM*	11%	?	·
Nc1nc(NCc2ccccc2)nc(Nc2cccc(F)c2)c1[N+](=O)[O-]	6%	-18%	2%[12.7 µM]	4%	-4%	?
COc1cccc(Nc2ncc3nc(-c4cn(C)c5ccccc45)c(=O)n(C[C@H]4CCCO4)c3n2)c1	17%	·	10%[0.501 µM]	·	·	·
O=C(NC(=S)Nc1ccccc1N1CCOCC1)c1ccco1	3%	-17%	50µM*	35%	-9%	-2%
COc1ccc(N2CCN(Cc3nnc(-c4cccc(Br)c4)o3)CC2)cc1	·	79µM*	11µM*	?	45µM*	·
C#CCOCCOCCOCCNc1nc(N2CCN(C(=O)[C@H](CCCN=C(N)N)n3cc(C(N)[C@H](C)CC)nn3)CC2)nc(N2CCN(C(=O)[C@H](CCCN=C(N)N)n3cc(C(N)[C@@H](C)CC)nn3)CC2)n1 (some centres not stated)	·	79µM*	·	3%	·	-1%
Cc1ccc(CNC(=O)c2nnn(CC(=O)Nc3cccc(C)c3C)c2N)cc1	-18%	-25%	-12%[59 µM]	24%	?	·
Cc1ccc(-c2cc(C(F)F)nc(N3CCOCC3)n2)cc1	-30%	234%	162%[59 µM]	·	101%	124%
CC(C)Cc1nc(N2CCN(C(=O)c3ccco3)CC2)c(C#N)c2c1CCC2	45µM*	-30%	?	-4%	-47%	?
Cc1ccc(CCNC(=O)c2coc3nc4ccccc4nc23)cc1	-19%	40µM*	·	29%	0%	2%
SMILES	Sfp PPTase inh	JMJD2A Tudor inh	G9a block	HP1b chromo inh	BAZ2B block	L3MBTL1 block
COC(=O)c1c(NC(=O)c2nc(SCc3ccc(F)cc3)ncc2Cl)sc2c1CCCC2	·	-17%	9%[59 µM]	14%	-20%	·
CCC(C)NCCCCOc1ccc(C)cc1[N+](=O)[O-] (configuration not stated)	?	3.5µM*	28%[0.501 µM]	?	45µM*	2%
c1cncc(Nc2nc(-c3cccnc3)cs2)c1	-7%	-27%	?	14%	4%	-4%
O=C(NC1CCCCC1)N(Cc1nc2ccccc2c(=O)[nH]1)C1CCCC1	1%	-8%	17%	13%	6%	6%
Cc1cc(C(=O)N/N=C/c2cc(Br)cc([N+](=O)[O-])c2O)c2ccccc2n1	-2%	?	?	?	50µM*	?
O=C(CNC(=O)c1ccccc1)N[C@H](C(=O)Nc1cc(C(F)(F)F)ccc1Cl)c1ccccc1	·	-28%	·	·	·	·
C=CCN1C(=O)/C(=C\C(C)=C\c2ccccc2)SC1=S	11%	?	24%[0.501 µM]	?	?	1%[2.29 µM]
COc1cccc(C(=O)NCCS(=O)(=O)N2CCN(C(=O)c3ccco3)CC2)c1	·	-3%	14µM*	37%	12%	-1%
CCc1ccc(-c2cn3c(n2)sc2cc(C(=O)NCCC4=CCCCC4)ccc23)cc1	·	-12%	?	32%	-12%	·
Cn1cc([N+](=O)[O-])c(C(=O)Nc2cc(Oc3cccnc3)cc([N+](=O)[O-])c2)n1	-9%	-19%	45µM*	11%	?	-1%
O=C1/C(=N/n2cnnc2)c2ccccc2N1Cc1ccccc1	45µM*	·	?	·	-8%	1%
NC(=O)c1nsc(C(=O)N(Cc2ccc(F)cc2)C(C(=O)NCC2CCCO2)c2ccc(O)cc2)c1N (configuration not stated)	-1%	4%	22%	15%	1%	·
COc1cc(NC(=O)c2nnn(Cc3ccc(F)cc3)c2N)cc(OC)c1	·	-9%	-3%[59 µM]	10%	?	·
CC1Cc2ccccc2N1C(=O)CSc1nnc2c(n1)[nH]c1ccc(F)cc12 (configuration not stated)	-28%	-15%	?	41%	-2%	-2%
O=c1[nH][nH]c(C(F)(F)F)c1C=Nc1cccc(Cl)c1	1%	-19%	?	23%	-4%	3%
